Test [1] has as its target rat Peripheral-type Benzodiazepine Receptor (PBR), Tspo (gene 24230) (UniProt P16257). The experiment in a line: NVS_MP_rPBR: NovaScreen (NVS) Membrane Protein Assay for rat Peripheral-type Benzodiazepine Receptor (PBR) (AID 2283335). The method in brief:
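Single-concentration duplicate screening at 25 uM preceded concentration-series retesting of actives. Binding of a specific radioligand to rat kidney membrane PBR was read by filtration radiodetection after 1 h, with plate-wise positive and negative controls.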

Test [2] in a line: NVS_IC_rCaBTZCHL: NovaScreen (NVS) Ion Channel Assay for Calcium Channel, Type L, Benzothiazepine Site (CaBTZCHL) (AID 2283337). The method in brief:
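Rat cortical membrane preparation, cell-free. Radioligand displaced by test chemical; 1.5 h incubation; filtration, scintillation count. DMSO = negative control/baseline. Primary: duplicate, 25 uM; secondary: concentration series.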

For test [3], the target named is rat Gamma-Aminobutyric Acid Type A Receptor BDZ, alpha 6 site (GABARa6), Gabra6 (gene 29708) (UniProt P30191). Put plainly: NVS_LGIC_rGABARa6: NovaScreen (NVS) Ligand-Gated Ion Channel Assay for rat Gamma-Aminobutyric Acid Type A Receptor BDZ, alpha 6 site (GABARa6) (AID 2283339). The procedure, abridged:
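Actives from a 25 uM duplicate screen were retested in concentration series (max 50 uM). Specific radioligand displacement from rat cerebellar membranes was counted by filter-based scintillation at 1 h; DMSO served as baseline.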

The target of test [4] is human Peripheral-type Benzodiazepine Receptor (PBR), TSPO (gene 706) (UniProt P30536). Put plainly: NVS_MP_hPBR: NovaScreen (NVS) Membrane Protein Assay for human Peripheral-type Benzodiazepine Receptor (PBR) (AID 2283331).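 Further: hits reduce radioligand binding relative to DMSO baseline.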 The method in brief: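 Cell-free binding to human colonic membrane preparations measured by filter-based scintillation counting after 1 h. Compounds first run at 25 uM in duplicate, then concentration series for actives; signal loss against DMSO baseline.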

In test [5] the target is Voltage-gated inwardly rectifying potassium channel KCNH2 (Homo sapiens) (UniProt Q12809). The experiment in a line: NVS_IC_hKhERGCh: NovaScreen (NVS) Ion Channel Assay for human Potassium Channel ERG (KhERGCh) (AID 2283333). The procedure, abridged: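 Membranes from CHO cells expressing human ERG; displacement of radioligand measured by filtration and scintillation after 0.75 h. Single-concentration duplicate screen at 25 uM, then concentration-response for actives; DMSO baseline.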

For test [6], the target named is human Androgen Receptor (AR), AR (gene 367) (UniProt P10275). Put plainly: NVS_NR_hAR: NovaScreen (NVS) Nuclear Receptor Binding Assay for human Androgen Receptor (AR) (AID 2283332). The procedure, abridged: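 Radioligand competitive binding, scintillation read-out, in cell-free extract from LnCAP, measured 20 h after dosing. Screened first in duplicate at 25 uM, then concentration series for actives; activity fitted against DMSO.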

We go through 22 molecules from PubChem BioAssay (EPA / NIEHS).

“And” between values parts separate entries of the source, which are not always exact repeats. Equal values may be shown once. Records with an inconclusive call do not appear. The source holds several records for some structures; these can differ, active in one and inactive in another. The source made the active and inactive calls. How the source made its calls: active means hit-call score of the fitted dose curve at least 0.9, where 1 is the maximum; inconclusive means response in the unintended direction; inactive means score below 0.9.

Sequence of human Peripheral-type Benzodiazepine Receptor (PBR), TSPO (gene 706) (P30536 whole entry, looked up): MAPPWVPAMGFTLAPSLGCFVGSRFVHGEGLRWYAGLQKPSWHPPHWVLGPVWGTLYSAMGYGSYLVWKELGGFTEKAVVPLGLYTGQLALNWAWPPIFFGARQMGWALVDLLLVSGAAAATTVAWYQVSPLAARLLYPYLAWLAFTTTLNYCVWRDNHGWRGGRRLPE
Sequence of rat Peripheral-type Benzodiazepine Receptor (PBR), Tspo (gene 24230) (P16257 whole entry, looked up): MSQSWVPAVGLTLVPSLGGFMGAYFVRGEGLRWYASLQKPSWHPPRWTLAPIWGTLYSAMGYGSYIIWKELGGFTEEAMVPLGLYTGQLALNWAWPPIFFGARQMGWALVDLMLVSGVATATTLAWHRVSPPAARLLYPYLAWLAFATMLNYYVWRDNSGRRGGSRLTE
Sequence of human Androgen Receptor (AR), AR (gene 367) (P10275 whole entry, looked up): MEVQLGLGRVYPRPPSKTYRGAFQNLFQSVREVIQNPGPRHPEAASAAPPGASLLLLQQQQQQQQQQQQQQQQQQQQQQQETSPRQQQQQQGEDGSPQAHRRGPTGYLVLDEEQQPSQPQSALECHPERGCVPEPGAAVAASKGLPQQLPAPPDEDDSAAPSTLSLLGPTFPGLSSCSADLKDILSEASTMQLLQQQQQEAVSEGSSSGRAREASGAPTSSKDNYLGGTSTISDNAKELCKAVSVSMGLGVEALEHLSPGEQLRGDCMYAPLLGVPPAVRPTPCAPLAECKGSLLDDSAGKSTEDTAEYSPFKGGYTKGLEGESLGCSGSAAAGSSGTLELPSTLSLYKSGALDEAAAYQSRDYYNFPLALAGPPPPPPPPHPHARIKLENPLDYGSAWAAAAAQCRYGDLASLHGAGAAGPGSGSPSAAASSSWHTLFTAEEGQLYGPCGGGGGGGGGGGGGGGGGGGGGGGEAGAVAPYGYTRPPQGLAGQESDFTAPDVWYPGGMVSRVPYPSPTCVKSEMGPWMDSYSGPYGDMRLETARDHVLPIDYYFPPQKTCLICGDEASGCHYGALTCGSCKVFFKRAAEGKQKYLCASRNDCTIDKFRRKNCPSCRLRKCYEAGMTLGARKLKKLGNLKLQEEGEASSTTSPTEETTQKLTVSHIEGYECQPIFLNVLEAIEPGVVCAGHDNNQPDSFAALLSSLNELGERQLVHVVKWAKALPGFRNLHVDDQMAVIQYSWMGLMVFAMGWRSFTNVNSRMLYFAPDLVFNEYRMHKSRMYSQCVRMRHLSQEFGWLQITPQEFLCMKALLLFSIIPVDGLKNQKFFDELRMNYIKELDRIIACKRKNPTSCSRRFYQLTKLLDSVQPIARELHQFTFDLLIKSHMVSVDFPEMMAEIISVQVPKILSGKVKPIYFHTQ
Sequence of rat Gamma-Aminobutyric Acid Type A Receptor BDZ, alpha 6 site (GABARa6), Gabra6 (gene 29708) (P30191 whole entry, looked up): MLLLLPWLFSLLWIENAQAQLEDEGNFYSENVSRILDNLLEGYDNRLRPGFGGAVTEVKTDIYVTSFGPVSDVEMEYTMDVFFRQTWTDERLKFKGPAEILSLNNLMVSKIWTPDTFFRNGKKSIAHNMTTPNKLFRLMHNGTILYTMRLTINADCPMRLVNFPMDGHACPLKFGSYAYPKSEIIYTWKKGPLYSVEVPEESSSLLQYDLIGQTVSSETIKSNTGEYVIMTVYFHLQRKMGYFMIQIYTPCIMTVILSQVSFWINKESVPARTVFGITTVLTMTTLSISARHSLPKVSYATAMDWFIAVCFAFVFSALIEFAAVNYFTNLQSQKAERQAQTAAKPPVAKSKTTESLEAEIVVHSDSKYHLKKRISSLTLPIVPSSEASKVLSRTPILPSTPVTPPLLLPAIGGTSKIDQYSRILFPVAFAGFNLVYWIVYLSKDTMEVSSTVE
Sequence of Voltage-gated inwardly rectifying potassium channel KCNH2 (Homo sapiens) (Q12809 whole entry, looked up): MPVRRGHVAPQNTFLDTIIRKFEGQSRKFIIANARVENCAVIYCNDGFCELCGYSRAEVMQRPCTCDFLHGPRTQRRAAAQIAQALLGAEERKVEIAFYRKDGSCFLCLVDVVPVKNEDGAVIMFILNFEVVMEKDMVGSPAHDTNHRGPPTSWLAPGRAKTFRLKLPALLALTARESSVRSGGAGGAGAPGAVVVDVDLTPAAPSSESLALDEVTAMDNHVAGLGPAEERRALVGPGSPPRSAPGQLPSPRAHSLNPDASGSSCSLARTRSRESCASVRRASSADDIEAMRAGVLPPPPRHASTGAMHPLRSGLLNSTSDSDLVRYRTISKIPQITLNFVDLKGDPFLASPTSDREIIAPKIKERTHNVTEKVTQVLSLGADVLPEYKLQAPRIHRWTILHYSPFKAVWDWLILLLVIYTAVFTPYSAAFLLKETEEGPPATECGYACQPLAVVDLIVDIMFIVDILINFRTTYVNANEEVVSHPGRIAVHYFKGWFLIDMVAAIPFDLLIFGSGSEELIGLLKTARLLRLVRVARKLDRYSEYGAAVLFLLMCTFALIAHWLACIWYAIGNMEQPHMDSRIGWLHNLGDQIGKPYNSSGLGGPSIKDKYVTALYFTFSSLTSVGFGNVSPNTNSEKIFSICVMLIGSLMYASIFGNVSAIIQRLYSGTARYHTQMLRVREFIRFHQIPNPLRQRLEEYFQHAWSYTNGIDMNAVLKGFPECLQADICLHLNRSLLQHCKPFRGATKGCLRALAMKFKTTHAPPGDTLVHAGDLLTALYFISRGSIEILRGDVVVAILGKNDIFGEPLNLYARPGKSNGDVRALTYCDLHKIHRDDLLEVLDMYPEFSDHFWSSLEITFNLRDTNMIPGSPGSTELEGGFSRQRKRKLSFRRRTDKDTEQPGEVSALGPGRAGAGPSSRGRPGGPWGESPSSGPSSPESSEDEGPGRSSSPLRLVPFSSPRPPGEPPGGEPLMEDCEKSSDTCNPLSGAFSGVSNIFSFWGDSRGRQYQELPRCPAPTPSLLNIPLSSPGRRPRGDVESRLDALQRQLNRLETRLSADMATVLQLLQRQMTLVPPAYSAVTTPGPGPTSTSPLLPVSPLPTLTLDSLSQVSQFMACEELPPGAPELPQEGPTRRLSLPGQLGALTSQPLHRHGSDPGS

Consider `O=Cc1cccc(Oc2ccccc2)c1`, for which the molecule was called inactive in test [1] and in test [2]. With `CN(C)N=O`, the call in test [3] was inactive. Broadly, the AC50 is the concentration at which the activity in the assay is half-maximal. For the molecule `O=C1C(Cl)=C(Cl)C(=O)c2ccccc21`, the AC50 in test [4] was 7.47 µM (active). On to `CCOC(=O)/C=C(C)/C=C/C[C@@H](C)CCCC(C)C`, for which the figures for the AC50 in test [4] and in test [1] were 33.2 µM (active) and 17.6 µM (active), respectively. Turning to `CCC(=O)c1ccccc1`, the result in test [3] was inactive.

`COP(=S)(OC)Oc1ccc(S(=O)(=O)N(C)C)cc1`: the AC50 is 5.32 µM (active) in test [4] and 1.45 µM (active) in test [1].

In the case of `Clc1ccc(C2(Cn3cncn3)CC(Br)CO2)c(Cl)c1` (stereo not drawn), the AC50 in test [1] was 14.5 µM (active). For `Oc1ccc(-c2ccccc2)cc1`, the concentration at half-maximal activity (AC50) in test [4] is 43.8 µM (active) and 13.8 µM (active). Consider `Nc1cccc2ccccc12`, for which, in test [1], the outcome was inactive.

With `O=C(O)C(Cl)(Cl)Cl`, in test [5], the molecule was classed as inactive.

With `COP(=S)(OC)Oc1c(Cl)cc(C)cc1Cl`, the half-maximal activity concentration (AC50) in test [4] is 9.23 µM (active). Further, in test [1], the result was inactive. Consider `Nc1ccc(-c2ccc(N)c(Cl)c2)cc1Cl`, for which the AC50 in test [4] is 9.91 µM (active). Besides, in test [1], the call was inactive. On to `CCOP(=S)(OCC)SCCS(=O)(=O)CC`, for which, in test [4], the concentration at half-maximal activity (AC50) was 30.7 µM (active). Regarding `N#CCCO`, the call in test [6] was inactive. For `CCN(CC)C(=O)Cl`, the molecule was called inactive in test [6].

In the case of `Cl/C=C\C[N+]12CN3CN(CN(C3)C1)C2`, the outcome in test [6] was inactive. Consider `C[C@@H]1C[C@@H]([C@H](O)CC2CC(=O)NC(=O)C2)C(=O)[C@@H](C)C1`, for which, in test [1], the AC50 is 33.3 µM (active) and the outcome was inactive. In the case of `Clc1ccc(COC(Cn2ccnc2)c2ccc(Cl)cc2Cl)cc1` (stereo not drawn), the AC50 in test [4] was 1.09 µM (active); in test [1], 1.63 µM (active). With `CCC[CH2][Sn]([CH2]CCC)([CH2]CCC)[O]C(=O)c1ccccc1`, in test [4], the AC50 is 5.59 µM (active). For the molecule `COc1cc(-c2ccc(N)c(OC)c2)ccc1N`, the half-maximal activity concentration (AC50) is 19.4 µM (active) in test [4]; 2.75 µM (active) and 2.71 µM (active) in test [1]. Regarding `COP(=S)(OC)Oc1ccc(Sc2ccc(OP(=S)(OC)OC)cc2)cc1`, the AC50 in test [4] is 1.16 µM (active) and 16.9 µM (active); in test [6] it was 17.9 µM (active); in test [1], 0.307 µM (active); in test [2], 25 µM (active). For `CC(C)CCCCCCOC(=O)c1ccccc1C(=O)OCCCCCCC(C)C`, in test [4], the outcome was inactive.
